Source: PubChem (National Center for Advancing Translational Sciences (NCATS))
Shiga toxin inh: inhibitors of Shiga toxin in Vero cells | Vero cells, Shiga toxin protein synthesis inhibition reporter | inhibition, % at 38.7 µM | 9.2% of 290,000 active; in the data active means inhibition mostly above about 28%, no sharp cut-off; inactive means mostly below about 43%; further: 0% is about no effect
Cycloheximide cs: counter-screen hit for Shiga toxin inhibitors, cycloheximide; cell reporter, cycloheximide protein synthesis inhibition counterscreen; max response, %; 12% of 300,000 active; AID 2314; in the data active means max response mostly above about 13%, no sharp cut-off; inactive means mostly below about 14%; further: read at 38.3 µM for the half of the compounds with a filed dose; 0% is about no effect
Marburg entry inh: inhibitors of Marburg virus binding or cell entry. Marburg virus pseudotyped entry inhibition, cell reporter. 1.8% of 300,000 active. Potency, µM (series often up to 37.8 µM), for the others: at the top dose activity change, negative = inhibition, actives largely listed as inhibitors; calls by dose curve; tested in HEK293 cells; further: potency means the concentration at half of the fitted maximal effect; on the % scale 0 is the no-effect control and ±100 the full control effect
Lassa entry inh: Lassa virus entry inhibition. 1.2% of 300,000 active. Potency, µM (doses to about 37.9 µM), for the others: top-dose activity change, negative = inhibition, usual class: inhibitors. Lassa virus pseudotype entry inhibition, cell reporter; calls by dose curve; tested in HEK293 cells; further: potency means the concentration at half of the fitted maximal effect; on the % scale 0 is the no-effect control and ±100 the full control effect; nearly all actives have a fitted effect of over 50% in size
Starred values were filed as active, the others as inactive; u = inconclusive; x = no result shown; [ ] = remark or other dose. Shown are actives, neighbours in structure and some others; about 12% of the full set was active somewhere.

SMILES	Shiga toxin inh	Cycloheximide cs	Marburg entry inh	Lassa entry inh
CCOC(=O)c1ccc(NC(=S)N2CCSC2c2c(F)cc(F)cc2F)cc1 (configuration not stated)	7.5	7.5	-10.7%	u
CCOC(=O)CC1(NC(=O)C2CCC(=O)N(CCc3ccccc3)C2)CCCCC1 (configuration not stated)	30.3*	19.6*	x	x
O=S(=O)(NCCS(=O)(=O)N1CCN(c2ccccc2)CC1)c1ccccc1	-8.1	-6.3	x	-1.6%[46.1 µM]
Cc1[nH]cnc1CSCCN	-5.7	-2.9	-4.8%	3.8%
COc1ccc(-n2nnnc2/C=C\Nc2ccc(C)cc2)cc1	10.5	-2.6	0.5%	u
O=C(NNc1c2ccccc2nc2ccccc12)c1ccc(O)cc1	-6.9	23.5*	5.8µM*	u
COc1ccccc1N1CCN(C(c2cc3ccc(C)cc3[nH]c2=O)c2nnnn2C2CCCC2)CC1 (configuration not stated)	4.3	-2.5	13µM*	-8.8%
O=C(Nn1cnnc1)c1cc(Br)ccc1Cl	6.6	-2.2	x	x
Cn1c(C(=O)O)c(CC(=O)Nc2ccc3c(c2)OCCO3)c2ccccc21	147.3*	63.5*	7.3%	1.4%
O=C(NCc1ccccc1)c1cc2ccccc2o1	65.6	22.5*	u	u
COc1cccc(C(=O)Nc2cc(NC(=O)c3cccs3)ccc2C)c1	28.4	7.5	x	x
Cc1ccc(-c2ccc(SCC(=O)NC3CCCC3)nn2)cc1	8.5	3.7	-3.4%	-18.5%
CN(C)C1(CNC(=O)COc2ccc([N+](=O)[O-])cc2)CCCCC1	x	x	1.7%[46.1 µM]	4.9%[46.1 µM]
COc1ccccc1N(C)S(=O)(=O)c1ccc(C(=O)Nc2cc(F)ccc2C)cc1	x	x	8.6%[46.1 µM]	u
O=C(CSc1nnc(CNC(=O)c2ccco2)o1)c1ccccc1	31.3	-3.1	1.4%	u
N#Cc1ccc(C(=O)CN2CCN(c3ccccc3)CC2)cc1	20.4	-1.7	-6.7%[46.1 µM]	-7.5%
COC(=O)c1ccc(COn2nnc3ccccc32)cc1	97.0*	39.4*	u	u
Cc1ccc(-n2c(O)c(/C=C3/C(c4ccccc4)=Nc4ccccc43)c(=O)[nH]c2=O)cc1	63.1*	28.8*	u	-9.4%
CC(=O)Nc1ccc(NC(=O)c2sc(-c3ccccc3)nc2C)cc1	15.0	20.7	u	u
Cn1ncc2cc(NC(=S)NC(=O)c3ccccc3)ccc21	85.6*	43.1*	-36.7%	u
O=C(OCC(=O)c1ccc(Cl)s1)c1cnccn1	-2.0	0.7	4.2%	4.2%
COc1ccccc1NC(=S)N/N=C/c1cccc(C)c1	17.4	23.3*	u	u
C/C=C/Cn1c(SCc2ccccc2)nc2c1c(=O)[nH]c(=O)n2C	-5.1	-3.5	u	12.6µM*
CC(C)(C)n1nnnc1C(c1ccc(F)cc1)N(Cc1ccc(F)cc1)Cc1ccco1 (configuration not stated)	20.6	16.0*	u	u
Cc1ccc(NS(=O)(=O)c2cccc(C(=O)NNC(=O)c3cccn3C)c2)c(C)c1	32.3	24.0*	14.0%	u
SMILES	Shiga toxin inh	Cycloheximide cs	Marburg entry inh	Lassa entry inh
O=C(O)c1ccc2ncc(NC(=O)c3ccc(F)cc3)c(=O)n2c1	-15.2	-3.6	0.6%	u
C/C(N)=C(/C#N)C(=O)CSc1nnc(Cc2ccccc2F)n1N	-5.6	0.9	8.2%	4.0%
Cc1ccc(OCCNC(=O)c2cccc(C)c2)cc1	7.8	10.1	x	x
CCOC(=O)c1cnc2c(-c3ccccc3)cnn2c1C	91.2*	39.1*	26.0%[46.1 µM]	11.6%[46.1 µM]
CCc1ccc2nc(N3CCN(C(=O)c4ccccc4)CC3)sc2c1	x	x	x	-7.7%[46.1 µM]
COc1cc(NC(=O)c2cc(CC(C)C)on2)c(OC)cc1Cl	8.7	-2.2	0.2%	x
Cc1cc(=O)n2nc(N3CCC(C(=O)NCc4cccc(Cl)c4)CC3)sc2n1	1.9	-7.3	x	x
COCCCNC(=O)c1cc2cc3cc(OC)ccc3nc2o1	18.9	19.7*	4.7%	x
CC(C)NC(=O)NC(=O)COC(=O)c1ccccc1Oc1ccccc1	8.3	-2.9	11.2µM*	u
O=C(COc1ccccc1Cl)c1ccc[nH]1	57.1	30.4*	u	u
O=C(/C=C/c1ccc2c(c1)OCO2)N1CCN(c2ccccc2F)CC1	-22.7	-1.4	-2.0%	3.9%
O=C(NCc1ccccc1)c1ccco1	4.4	-2.1	19.1%	-8.6%
COc1ccc(C(CC(=O)Nc2nccs2)n2cccc2)cc1 (configuration not stated)	150.2*	30.8*	u	u
COc1cc(NS(=O)(=O)c2ccc(Br)cc2)c(OC)cc1NC(=O)c1ccco1	17.1	5.8	u	27.2%
CCCC(=O)Nc1c2c(nn1-c1ccccc1)CSC2	-2.0	2.8	x	x
CCC1CCCCN1C(=O)c1ccc2c(c1)C(=O)N(c1ccc(C)cc1)C2=O (configuration not stated)	-10.4	-2.1	1.6%[46.1 µM]	u
